The source of these data is PubChem BioAssay (NCATS).

Assay [1] concerns the target Tyrosine-protein kinase Yes (Homo sapiens) (UniProt P07947). The experiment in a line: qHTS for small molecule inhibitors of Yes1 kinase: Primary Screen (AID 686947). Note: nearly all actives have a fitted effect of over 60% in size. Note: potency is the fitted concentration of half-maximal effect. The procedure, abridged:
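Yes1 (4 nM) preincubated 20 min with compound, then 60 min room-temperature reaction with 0.1 mM ATP and 0.3 mg/mL poly(E4Y) in pH 7.5 Tris, 10 mM MgCl2. ADP measured by ADP-Glo luminescence, normalised to enzyme/no-enzyme controls.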
(qHTS replaces the single test concentration by a dilution series.)

A short description of assay [2]: qHTS for small molecule inhibitors of Yes1 kinase: Counter Assay (AID 686950).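 Note: no kinase present so only ADP-Glo detection of a fixed ADP amount is tested; luminescence from ADP-Glo reporting ADP in a fixed ATP and ADP mixture; series mostly up to about 77 µM.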 In a few lines: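 Enzyme-free ADP-Glo interference check: compounds were preincubated 20 min in buffer, then an ATP/ADP mix (0.08 mM ATP, 0.02 mM ADP final) was added for 60 min at room temperature before two-step ADP-Glo luminescence detection.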

SMILES strings stand for the structures. Results filed as inconclusive are left out. Entries that show only a call come without a potency. A structure can be active in one record and inactive in another. The source made the active and inactive calls. Calls come from the whole dose curve; as a rule, active = well fitted curve in the direction sought with a large enough effect; inconclusive = small, poorly fitted or top-dose-only effect, or another doubt; inactive = no such curve, though single readings can be large; an effect the other way counts as inactive or inconclusive.

Chain of Tyrosine-protein kinase Yes (Homo sapiens) (P07947 whole entry, looked up): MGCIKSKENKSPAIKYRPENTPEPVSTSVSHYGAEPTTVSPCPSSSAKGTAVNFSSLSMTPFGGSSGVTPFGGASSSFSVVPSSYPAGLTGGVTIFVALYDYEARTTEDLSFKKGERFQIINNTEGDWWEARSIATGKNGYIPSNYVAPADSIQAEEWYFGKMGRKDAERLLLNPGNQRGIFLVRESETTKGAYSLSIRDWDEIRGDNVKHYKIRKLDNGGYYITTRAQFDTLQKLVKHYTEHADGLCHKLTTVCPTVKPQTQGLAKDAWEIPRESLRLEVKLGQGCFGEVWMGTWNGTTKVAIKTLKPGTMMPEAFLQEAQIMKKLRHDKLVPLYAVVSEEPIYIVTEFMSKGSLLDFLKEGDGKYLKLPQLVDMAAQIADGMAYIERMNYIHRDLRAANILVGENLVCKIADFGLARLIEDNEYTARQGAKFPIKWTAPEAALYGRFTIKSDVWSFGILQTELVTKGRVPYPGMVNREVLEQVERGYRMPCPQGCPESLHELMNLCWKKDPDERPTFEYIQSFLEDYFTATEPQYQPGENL

For the compound `CN(C)c1cc2c(Nc3ccc4nc(Cc5ccccc5)[nH]c4c3)ncnc2cn1`, the Potency in assay [1] was 0.412 µM (active). Moreover, the compound was classed as inactive in assay [2].

Take `Cc1cc(O)cc(C)c1C=Cc1cncc(-c2nn[nH]n2)c1`: the Potency in assay [1] was 0.0654 µM (active). Further, the result in assay [2] was inactive.

In the case of `Cc1ccc(-c2cc3c(NC(=O)C4CC4)ncnc3o2)cc1`, the Potency in assay [1] is 0.733 µM (active). Besides, the result in assay [2] was inactive.

In the case of `FC(F)(F)c1ccc(-c2nn3ncccc3c2-c2ccnc(Nc3ccc4c(c3)OCCO4)n2)cc1`, the Potency in assay [1] is 2.6 µM (active). The result in assay [2] was inactive.

In the case of `CN1CCN(Cc2ccc(-c3cc4ncnc(Nc5ccc(OCc6cccc(F)c6)c(Cl)c5)c4s3)o2)CC1`, in assay [1], the Potency was 0.823 µM (active). In addition, the result in assay [2] was inactive.

Turning to `N#Cc1ccc2c(-c3ccnc(NC4CC4)n3)c(-c3ccc(F)cc3)nn2c1`, the Potency in assay [1] is 26 µM (active). The compound was called inactive in assay [2].

`NC(=O)Cc1ccccc1Oc1nccc(-c2c(-c3ccc(F)cc3)ncn2C2CCNCC2)n1`: in assay [1], the Potency is 36.8 µM (active). The result in assay [2] was inactive.

On to `Cc1cc(O)cc(C)c1C=Cc1cncc(C(=O)OC(C)(C)C)c1`, for which the Potency in assay [1] was 0.733 µM (active). Further, in assay [2], the compound was called inactive.

As to `NC(=O)CCc1ccccc1Oc1nccc(-c2c(-c3ccc(F)cc3)ncn2C2CCNCC2)n1`, the Potency entry in assay [1] was “inactive”. Moreover, the outcome in assay [2] was inactive.

On to `CCN(CC)Cc1ccc(Nc2nccc(-c3cnn4ncccc34)n2)cc1`, for which the Potency in assay [1] is 7.33 µM (active). In addition, the compound was called inactive in assay [2].

For the compound `COc1cc(Nc2ncc(-c3ccccc3)o2)cc(OC)c1`, in assay [1], the Potency was 1.46 µM (active). In addition, the call in assay [2] was inactive.

Consider `CCN(CC)S(=O)(=O)c1ccc(OC)c(Nc2ncc(-c3ccccc3)o2)c1`, for which, in assay [1], the Potency is 0.654 µM (active). For the same compound, the compound was classed as inactive in assay [2].

Consider `COc1ccccc1-c1cc(C=C2C(=O)Nc3ncc(Br)cc32)cc(Br)c1O`, for which, in assay [1], the Potency is 0.733 µM (active). Besides, in assay [2], the compound was classed as inactive.

For `Nc1ncnc2occ(-c3ccc(NC(=O)Nc4cc(C(F)(F)F)ccc4F)cc3)c12`, the Potency in assay [1] is 2.07 µM (active) and inactive. For the same compound, the compound was called inactive in assay [2].

With `CS(=O)(=O)CCNCc1ccoc1-c1ccc2ncnc(Nc3ccc(OCc4ccccc4)cc3)c2c1`, the Potency in assay [1] is 3.68 µM (active). The call in assay [2] was inactive.

As for `N#Cc1cccc(Nc2ncc(-c3ccccc3)o2)c1`, the Potency in assay [1] is 26 µM (active). For the same compound, the outcome in assay [2] was inactive.

Consider `COc1ccc2cc(-c3c(-c4ccncc4)nc(-c4ccc(S(C)=O)cc4C)n3C)ccc2c1` (centres undefined), for which the Potency in assay [1] was 1.64 µM (active). Also, the outcome in assay [2] was inactive.

`NS(=O)(=O)c1cccc(-c2ccc3c(NC(=O)C4CC4)n[nH]c3c2)c1`: the Potency in assay [1] was 4.12 µM (active). Besides, the compound was called inactive in assay [2].

Consider `Nc1ncnc2occ(-c3ccc(NC(=O)Nc4cccc(C(F)(F)F)c4)cc3)c12`, for which the Potency in assay [1] was 1.64 µM (active). In addition, in assay [2], the compound was classed as inactive.

For the compound `Nc1nccc(-c2c(-c3ccc(F)cc3)ncn2CCCN2CCOCC2)n1`, in assay [1], the Potency was 9.23 µM (active). In addition, in assay [2], the call was inactive.

With `CS(=O)(=O)CCNCc1coc(-c2ccc3ncnc(Nc4ccc(OCc5ccccc5)cc4)c3c2)c1`, the Potency in assay [1] was 1.84 µM (active). The compound was called inactive in assay [2].

For the compound `CCn1c(-c2nonc2N)nc2ccc(F)cc21`, the Potency entry in assay [1] is “inactive”. Further, the compound was called inactive in assay [2].

For the compound `CN1CCC(n2cnc(-c3ccc(F)cc3)c2-c2ccnc(Nc3ccccc3)n2)CC1`, in assay [1], the Potency was 1.16 µM (active). Besides, in assay [2], the outcome was inactive.

As to `COc1cc(N2CCN(C(C)C)CC2)ccc1Nc1nc(Nc2ccc(F)cc2C(=O)NCC(O)CO)c2cc[nH]c2n1` (centres undefined), the Potency result in assay [1] is “inactive”. For the same compound, the compound was classed as inactive in assay [2].

In the case of `Fc1ccc(-c2ncn(C3CCNCC3)c2-c2ccnc(Oc3ccc(F)c(F)c3)n2)cc1`, the Potency entry in assay [1] is “inactive”. In addition, the compound was classed as inactive in assay [2].

As to `COc1ccccc1Nc1ncc(-c2ccccc2)o1`, in assay [1], the Potency was 9.23 µM (active). Moreover, in assay [2], the result was inactive.

With `Cc1c2ccc(N(C)c3ccnc(Nc4cccc(S(N)(=O)=O)c4)n3)cc2nn1C`, the Potency in assay [1] is 0.519 µM (active). For the same compound, the result in assay [2] was inactive.

In the case of `N#Cc1ccc(Oc2nccc(-c3c(-c4ccc(F)cc4)ncn3C3CCNCC3)n2)cc1`, the Potency result in assay [1] is “inactive”. Further, the compound was classed as inactive in assay [2].

Turning to `COc1cc2ncn(-c3cc(OCc4ccccc4C(F)(F)F)c(C(C)=O)s3)c2cc1OC`, in assay [1], the Potency result is “inactive”. In addition, the compound was called inactive in assay [2].

For `COc1ccc(-c2cc(-c3cn[nH]c3-c3ccccn3)ccn2)cc1`, the Potency in assay [1] was 14.6 µM (active). In addition, the call in assay [2] was inactive.

As to `Cc1ccc(O)cc1Nc1ccnc2cc(-c3ccccn3)ccc12`, in assay [1], the Potency is 0.0073 µM (active). The compound was classed as inactive in assay [2].

Take `COC(=O)Nc1nc2ccc(Oc3ccc(NC(=O)Nc4ccccc4)cc3)cc2[nH]1`: in assay [1], the Potency entry is “inactive”. In assay [2], the result was inactive.

As for `COc1cc(C=NNc2ncnc3c2cnn3-c2ccccc2)ccc1O`, the Potency in assay [1] is 0.292 µM (active). The compound was classed as inactive in assay [2].

As to `CCn1c(-c2nonc2N)nc2c(C#CC(C)(C)O)nc(CN3CCCC3)cc21`, the Potency in assay [1] is 23.2 µM (active). In assay [2], the result was inactive.

Turning to `CN(c1ccc(NC(=O)Nc2c(Cl)cccc2Cl)cc1)c1ccnc(Nc2cccc(CS(C)(=O)=O)c2)n1`, in assay [1], the Potency is 1.46 µM (active). Moreover, the call in assay [2] was inactive.

As to `Fc1ccc(-c2ncn(C3CCNCC3)c2-c2ccnc(Oc3ccc(Oc4ccccc4)cc3)n2)cc1`, the Potency result in assay [1] was “inactive”. In addition, the result in assay [2] was inactive.

As to `COc1ccc2cc(-c3c(-c4ccncc4)nc(-c4ccc(S(C)(=O)=O)cc4C)n3C)ccc2c1`, the Potency in assay [1] was 1.84 µM (active). Moreover, the result in assay [2] was inactive.

`Cc1ccc(NC(=O)c2ccnc(N3CCCC3)c2)cc1-c1ccc(C(=O)NCC2CC2)cc1`: the Potency result in assay [1] is “inactive”. The result in assay [2] was inactive.

For the compound `CCn1c(-c2nonc2N)nc2c(C#CC(C)(C)O)nc(OC(CN)c3ccccc3)cc21` (centres undefined), the Potency in assay [1] is 0.654 µM (active). For the same compound, the call in assay [2] was inactive.

With `CCc1cccc(NC(=O)Nc2ccc(Oc3ccc4nc(NC(=O)OC)[nH]c4c3)cc2)c1`, in assay [1], the Potency result was “inactive”. In assay [2], the call was inactive.

Turning to `Cn1c(-c2nonc2N)nc2cnccc21`, the Potency result in assay [1] was “inactive”. Besides, the result in assay [2] was inactive.

Turning to `COC(=O)c1ccc2c(c1)/C(=C/c1cc(Br)c(O)c(Br)c1)C(=O)N2`, the Potency in assay [1] is 0.733 µM (active). For the same compound, the compound was classed as inactive in assay [2].
